Screens as filed in PubChem BioAssay.
Sampled rows, rich in hits. Any-hit rate of the full collection: about 3.5%.
MITF inh – inhibitors of human MITF; O75030; hit rate 0.91% among 650,000; inhibition, % at 2.6 µM; AlphaScreen MITF homodimerization, bead proximity signal; in the data active = inhibition above about 50%
Target sequence (O75030 whole entry, looked up): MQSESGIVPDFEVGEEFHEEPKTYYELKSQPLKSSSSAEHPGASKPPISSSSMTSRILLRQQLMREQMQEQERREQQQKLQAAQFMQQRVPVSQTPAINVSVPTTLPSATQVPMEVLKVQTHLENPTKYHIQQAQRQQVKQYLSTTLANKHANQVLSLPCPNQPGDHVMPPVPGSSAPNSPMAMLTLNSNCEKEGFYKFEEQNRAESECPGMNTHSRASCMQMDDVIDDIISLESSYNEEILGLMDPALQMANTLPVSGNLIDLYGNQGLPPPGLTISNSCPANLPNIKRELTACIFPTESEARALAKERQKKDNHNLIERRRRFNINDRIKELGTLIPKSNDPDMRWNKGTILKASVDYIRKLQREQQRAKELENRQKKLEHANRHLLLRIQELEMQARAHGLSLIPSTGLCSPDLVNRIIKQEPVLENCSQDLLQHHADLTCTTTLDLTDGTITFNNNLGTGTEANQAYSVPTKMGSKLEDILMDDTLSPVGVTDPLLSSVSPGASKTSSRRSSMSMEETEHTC
FBW7 act – human FBW7 E3 ligase activation, primary screen; Q969H0; AlphaScreen FBW7–phospho-cyclin E peptide binding, activator screen; normalized activity (activation), % at 26.1 µM; hit rate 0.13% among 650,000; in the data active = normalized activity above about 1.9%;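 also: purified mutant Fbw7 with reduced substrate affinity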
TEAD-YAP block – TEAD-YAP interaction inhibition. hit rate 1.4% among 640,000. HEK-TIYL cells, TEAD-Gal4/YAP UAS-luciferase luminescence. inhibition, % at 9.12 µM; in the data active = inhibition above about 32%
GPR151 ag – activators of human GPR151 | Q8TDV0 | PathHunter beta-arrestin GPR151 cells, luminescence | activation, % at 11.2 µM | hit rate 1% among 650,000 | AID 1508602; in the data active = activation above about 4.9%
MITF inh conf – confirmation of human MITF inhibitors; inhibition, % at 2.6 µM; hit rate 16% among 4,700; AID 1259372; AlphaScreen MITF homodimerization, biotin/His-MITF beads; shares compounds with MITF inh;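 active = inhibition above a cutoff derived from the DMSO control wells, cut at about 28% in these data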;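 also: inhibitors lower the bead chemiluminescence by keeping MITF from dimerizing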
AlphaScreen DR – counter-screen: compounds optically interfering with AlphaScreen; shares compounds with MITF inh; AlphaScreen optical interference counterscreen, cell-free; IC50, µM; hit rate 6% among 480; AID 1259373; call rule not given here
AS interf ctr – AlphaScreen optical interference, counter-screen; shares compounds with MITF inh; LysRS AlphaScreen counterscreen, signal interference, triplicate; inhibition, % at 2.6 µM; hit rate 7.6% among 4,700;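 active = inhibition above a cutoff derived from the DMSO control wells, cut at about 30% in these data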
Numbers stand for hits.

CCOC(=O)C1=C(C)N=c2s/c(=C/c3cc(Cl)ccc3O)c(=O)n2C1c1ccc(OC)cc1 (stereo not given) was read as MITF inh inactive, FBW7 act inactive, TEAD-YAP block inactive and GPR151 ag inactive.
For O=C(CCc1ccccc1)NC(c1ccc2c(c1)OCO2)c1c(O)ccc2ccccc12 (stereo not given) the results were MITF inh inactive, FBW7 act inactive, TEAD-YAP block inactive and GPR151 ag inactive.
For COC(=O)c1c(NC(=O)C2CC2)sc2c1CCN(C(C)=O)C2 the results were MITF inh inactive, FBW7 act inactive, TEAD-YAP block inactive and GPR151 ag inactive.
CCN1C(=O)/C(=C/c2ccc(C(=O)OC)cc2)NC1=S was read as MITF inh inactive, FBW7 act inactive, TEAD-YAP block inactive and GPR151 ag inactive.
`CN1C(=O)[C@H]2CN(C(=O)NCc3ccccc3)CCN2C(=O)[C@@H]1Cc1ccccc1` gave MITF inh 80, FBW7 act inactive, TEAD-YAP block inactive, GPR151 ag inactive, MITF inh conf 68, AlphaScreen DR inactive and AS interf ctr inactive.
For CCN1CCN(CCCOc2ccc(C#N)cc2)CC1 the results were MITF inh 72.1, FBW7 act inactive, TEAD-YAP block inactive, GPR151 ag inactive, MITF inh conf inactive and AS interf ctr inactive.
Screening N#CC1=C(S)N(c2ccccc2)C(c2ccco2)NC1=O (stereo not given) returned MITF inh inactive, FBW7 act inactive, TEAD-YAP block inactive and GPR151 ag inactive.
Screening NC(N)=NC(N)=Nc1cccc([N+](=O)[O-])c1 returned MITF inh inactive, FBW7 act inactive, TEAD-YAP block inactive and GPR151 ag inactive.
For O=C(O)CCCC[C@@H]1SC[C@@H]2NC(=O)N[C@@H]21 the results were MITF inh 121.6, FBW7 act inactive, GPR151 ag inactive, MITF inh conf 123.9 and AS interf ctr 100.3.
Screening COc1cc(OC)c(OC)cc1CN1CCN(C(=O)c2cccnc2)CC1 returned MITF inh 68.5, FBW7 act inactive, TEAD-YAP block inactive, GPR151 ag inactive, MITF inh conf inactive and AS interf ctr inactive.
Screening COc1ccc(CN2CCN(Cc3ccccc3[N+](=O)[O-])CC2)cc1OCc1ccccc1 returned MITF inh 82, FBW7 act inactive, TEAD-YAP block inactive, GPR151 ag inactive, MITF inh conf inactive and AS interf ctr inactive.
Screening COc1ccc(OC)c(/C=C2/SC(=S)N(Cc3ccco3)C2=O)c1 returned MITF inh inactive, FBW7 act inactive, TEAD-YAP block inactive and GPR151 ag inactive.
CNC(=O)c1ccc(-c2cc(OC)c(OC)c(OC)c2)nc1N1CCOCC1 was read as MITF inh inactive, FBW7 act inactive, TEAD-YAP block inactive and GPR151 ag inactive.
`Nn1c(SCc2cc(=O)n3c(n2)sc2ccccc23)nnc1C1CC1` gave MITF inh inactive, FBW7 act inactive, TEAD-YAP block inactive and GPR151 ag inactive.
`COc1ccc(C2C(C(=O)OC(C)C)=C(C)NC3=C2C(=O)CC(c2ccccc2)C3)cc1OC` (stereo not given) gave MITF inh inactive, FBW7 act inactive, TEAD-YAP block inactive and GPR151 ag inactive.
For CCCCNCCOCCOc1ccc(C)c(C)c1 the results were MITF inh 61, FBW7 act inactive, TEAD-YAP block inactive, GPR151 ag inactive, MITF inh conf inactive and AS interf ctr inactive.
`CN1CCCC(OC(=O)C23CC4CC(CC(Cl)(C4)C2)C3)C1` (stereo not given) gave MITF inh inactive, FBW7 act inactive, TEAD-YAP block inactive and GPR151 ag inactive.
Screening CN1CCN(C(CNC(=O)c2ccc(-c3ccccc3)cc2)c2ccsc2)CC1 (stereo not given) returned MITF inh 55, FBW7 act inactive, TEAD-YAP block inactive, GPR151 ag inactive, MITF inh conf inactive and AS interf ctr inactive.
Screening O=C(c1csc(-n2cccc2)n1)N1CCN(c2ccccn2)CC1 returned MITF inh 60, FBW7 act inactive, TEAD-YAP block inactive, GPR151 ag inactive, MITF inh conf inactive and AS interf ctr inactive.
For COc1ccc(NC(=O)CNCCN2CCOCC2)cc1 the results were MITF inh 93, FBW7 act inactive, TEAD-YAP block inactive, GPR151 ag inactive, MITF inh conf inactive and AS interf ctr inactive.
For Cc1cc(C(=O)NC(CC(C)C)C(=O)O)cc(C)c1[N+](=O)[O-] (stereo not given) the results were MITF inh inactive, FBW7 act inactive, TEAD-YAP block inactive and GPR151 ag inactive.
For COC(=O)c1ccc(NC(=O)Cn2c(=O)oc3cc(Cl)ccc32)cc1 the results were MITF inh inactive, FBW7 act inactive, TEAD-YAP block inactive and GPR151 ag inactive.
Screening COC(=O)CC[C@H]1CN(Cc2ccc(OC)c(OC)c2)CC[C@H]1N1CCCC1 returned MITF inh inactive, FBW7 act inactive, TEAD-YAP block inactive and GPR151 ag inactive.
For O=C(NC12CC3CC(CC(C3)C1)C2)c1cc([N+](=O)[O-])ccc1Cl the results were MITF inh inactive, FBW7 act inactive, TEAD-YAP block inactive and GPR151 ag inactive.
C=CCc1cc(C)ccc1OCCOCCn1ccnc1 was read as MITF inh 66, FBW7 act inactive, TEAD-YAP block inactive, GPR151 ag inactive, MITF inh conf inactive and AS interf ctr inactive.
`CCc1ccc(CN2CCN(Cc3ccco3)CC2)cc1` gave MITF inh 71, FBW7 act inactive, TEAD-YAP block inactive, GPR151 ag inactive, MITF inh conf inactive and AS interf ctr inactive.
Screening O=[N+]([O-])c1ccc(S(=O)(=O)N2CCN(Cc3ccc(Br)cc3)CC2)cc1 returned MITF inh 61, FBW7 act inactive, TEAD-YAP block inactive, GPR151 ag inactive, MITF inh conf inactive and AS interf ctr 36.
`O=C(CSCc1c(Cl)cccc1Cl)N1CCOCC1` gave MITF inh inactive, FBW7 act inactive, TEAD-YAP block inactive and GPR151 ag inactive.
`COc1ccc(NC(=O)c2ccc(Nc3nc(-c4ccccc4)c4cc(Cl)ccc4n3)cc2)cc1` gave MITF inh inactive, FBW7 act inactive, TEAD-YAP block inactive and GPR151 ag inactive.
CC1CCN(Cc2c(F)cccc2F)CC1 was read as MITF inh 62.7, FBW7 act inactive, TEAD-YAP block inactive, GPR151 ag inactive, MITF inh conf inactive and AS interf ctr inactive.
For CN(C)CCCOc1cccc(Oc2ccccc2)c1 the results were MITF inh 62, FBW7 act inactive, TEAD-YAP block inactive, GPR151 ag inactive, MITF inh conf inactive and AS interf ctr inactive.
`O=C(c1ccncc1)N1CCN(Cc2ccccc2F)CC1` gave MITF inh 78, FBW7 act inactive, TEAD-YAP block inactive, GPR151 ag inactive, MITF inh conf inactive and AS interf ctr inactive.
`O=C(CCCn1c(=S)[nH]c2ccccc2c1=O)N1CCOCC1` gave MITF inh 114, FBW7 act inactive, TEAD-YAP block inactive, GPR151 ag inactive, MITF inh conf inactive and AS interf ctr inactive.
`Cc1ccc(C)n1C(Cc1c[nH]c2ccccc12)C(=O)O` (stereo not given) gave MITF inh 87, FBW7 act inactive, TEAD-YAP block inactive, GPR151 ag inactive, MITF inh conf 73, AlphaScreen DR inactive and AS interf ctr inactive.
